The nature of test [1]: HPAF-II 24hr Apoptosis Induction qHTS against the NCATS CANVASS Library (AID 1347356). Summed up: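 Caspase-Glo 3/7 luminescence, read after 15 min room-temperature development, measures apoptosis in HPAF-II cells treated 24 h at 37 degrees C with an 11-point concentration series; 500 cells/well; doxorubicin control.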
A general note: Quantitative high-throughput screening tests each substance at several concentrations.

Test [2] is described as follows: HEK293 18hr Apoptosis Induction qHTS against the NCATS CANVASS Library (AID 1347357). A digest of the protocol: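 HEK293 cells (500/well, DMEM + 10% FBS) treated with an 11-point series for 18 h at 37 degrees C. Caspase-3/7 activity read by Caspase-Glo luminescence after 15 min at room temperature.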
Test [3] in a line: HEK293 24hr Apoptosis Induction qHTS against the NCATS CANVASS Library (AID 1347359). A digest of the protocol:
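HEK293 cells (500/well, DMEM + 10% FBS) were exposed to compounds in an 11-point series for 24 hours at 37 degrees C, then caspase-3/7 activity was read by Caspase-Glo DEVD luciferase luminescence after 15 min.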

Test [4] in a line: HPAF-II 18hr Apoptosis Induction qHTS against the NCATS CANVASS Library (AID 1347360). Summed up:
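HPAF-II cells at 500/well were exposed for 18 h at 37 C to an 11-point compound series. Caspase-3/7 activity was read by Caspase-Glo luminescence after 15 min at RT.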

Test [5] concerns NAD(P)H diaphorase (Clostridium kluyveri). The test is described as follows: Diaphorse counterscreen qHTS: Assay Interference Panel against the NCATS CANVASS Library (AID 1347362). A digest of the protocol: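 Clostridium kluyveri diaphorase in PBS with 0.01% Tween-20 was preincubated 15 min at room temperature in the dark with compounds (11-point series). Resorufin fluorescence (ex 525/20, em 598/25) was read 5 min after adding resazurin/NADH.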
(In general: A counterscreen serves to expose hits that act by an unwanted route or on another target.)

Test [6] addresses Luciferin 4-monooxygenase (Photinus pyralis) (UniProt P08659). The test is described as follows: Firefly luciferase counterscreen qHTS: Assay Interference Panel against the NCATS CANVASS Library (AID 1347363). Further: series mostly up to about 57 µM. A digest of the protocol:
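Purified P. pyralis luciferase was added to compounds (11-point series) preincubated 15 min at room temperature with substrate containing 0.013 mM D-luciferin and 0.013 mM ATP; luminescence was read after 5 min.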

The nature of test [7]: KB-3-1 Cancer Cell Toxicity qHTS against the NCATS CANVASS Library (AID 1347366). Further: series mostly up to about 46 µM; nearly all actives have a fitted effect of over 75% in size. Summed up:
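KB-3-1 cells (500/well) in DMEM with 10% FBS were exposed to compounds for 72 h at 37C. Viability was read by CellTiter-Glo luminescence.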

The nature of test [8]: qHTS for ATAD5 Agonist screened against the NCATS CANVASS Library (AID 1347367).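 Further: luciferase reporter driven by ATAD5 which rises upon DNA damage.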 Summed up: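 Luciferase reporter under ATAD5 control, stably integrated in HEK293T cells (2000/well). Compounds (11 points) incubated 16 h at 37C; viability read first by CellTiter-Fluor, then luminescence reporting ATAD5 activation. MMS positive control.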
A short description of test [9]: G06 Cancer Cell Toxicity qHTS against the NCATS CANVASS Library (AID 1347368). Further: nearly all actives have a fitted effect of over 60% in size. Further: potency means the concentration at half of the fitted maximal effect. Summed up: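 Viability measured by CellTiterGlo ATP luminescence after 72 hr at 37C, 5% CO2. Canine G06 glioma cells plated at 500/well. Compounds tested as 11-point qHTS titrations.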
The nature of test [10]: MCF7 Cancer Cell Toxicity qHTS against the NCATS CANVASS Library (AID 1347369). Further: potency means the concentration at half of the fitted maximal effect. A digest of the protocol: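 MCF7 cells (500/well) were exposed 72 h at 37 °C to compounds in an 11-point series. Viability was read as ATP content by CellTiterGlo luminescence.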
Test [11] in a line: J3T Cancer Cell Toxicity qHTS against the NCATS CANVASS Library (AID 1347371). Further: potency means the concentration at half of the fitted maximal effect. A digest of the protocol: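 Cytotoxicity read as CellTiterGlo ATP luminescence after 72 h incubation (37C, 5% CO2) of J3T canine glioma cells (500/well) with an 11-point compound series.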
Test [12] deals with Nuclear receptor subfamily 1 group I member 3 (Homo sapiens) (UniProt Q14994). Nature of the test: qHTS for Constitutive Androstane Receptor (CAR) Antagonist screened against the NCATS CANVASS Library (AID 1347372).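 Further: cells stimulated with 50 nM CITCO agonist so inhibition reflects antagonism; luciferase from CYP2B6 promoter reporter driven by hCAR in HepG2 cells; series mostly up to about 46 µM.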 A digest of the protocol:
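Cells were seeded and left 4hr to attach, then received compound at 11 concentrations and 50 nM CITCO. Following 24hr incubation, fluorescence viability and luciferase luminescence were read sequentially.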

The target is the same in test [13]. Nature of the test: qHTS for Constitutive Androstane Receptor (CAR) Agonist screened against the NCATS CANVASS Library (AID 1347373).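 Further: every well also contained 1.5 µM PK11195 alongside the test compound.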 Summed up: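 Agonist mode with 1.5uM PK11195 present: compounds for 24hr on HepG2-hCAR-CYP2B6 cells. CellTiter-Fluor fluorescence (ex 405, em 540 nm) gives viability; ONE-Glo luminescence reports CAR activation.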
The nature of test [14]: 10-beta competent E. coli microbial cell viability qHTS against the NCATS CANVASS Library (AID 1347376). Further: series mostly up to about 46 µM. Summed up: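 Read-out: BacTiter-Glo ATP luminescence, taken 20 min after reagent addition. Beforehand, 10-beta competent E. coli at 0.2 OD had been incubated overnight at 37C with compounds at 11 concentrations.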
Test [15] in a line: qHTS for H2AX Agonists against the NCATS CANVASS Library (AID 1347378). Summed up: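 CHO-K1 cells (1000/well, overnight at 37C) exposed to compounds at several concentrations for 3 hr at 37C, 0.76% DMSO final. Lysates read by TR-FRET (phospho-H2AX S139 Eu-cryptate antibody / H2AX-d2 antibody) after 24 hr at room temperature; 665/615 nm ratio.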
Test [16] is described as follows: qHTS for Inflammasome Signaling Inhibitors: IL-1-beta AlphaLISA screen against the NCATS CANVASS Library (AID 1347379).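 Further: human THP-1 cells primed with LPS then triggered with ATP.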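 On Potency: secreted IL-1B measured as AlphaLISA emission at 615 nm; potency means the concentration at half of the fitted maximal effect.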 A digest of the protocol:
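Secreted IL-1B from human THP-1 cells quantified by AlphaLISA 16 hr after compound addition (final up to 57.5 uM). A 1 hr compound pretreatment preceded inflammasome activation with 250 ng/mL LPS plus 1.25 mM ATP (final).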

Test [17] can be described thus: Inflammasome Signaling qHTS Counterscreen: IL-1-beta AlphaLISA counterscreen against the NCATS CANVASS Library (AID 1347381).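 Further: cell-free check with purified IL-1β in medium and no THP-1 cells; series mostly up to about 57 µM.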 Summed up:
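Purified IL-1-beta (4 pg/well) + compound, 11-pt conc. series; acceptor beads 6 ug/mL + biotin-Ab 0.6 nM final, 1 h RT; SA-donor 24 ug/ml final, 30 min dark RT; read ex 680/em 615.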

The nature of test [18]: Cytotoxicity qHTS for assessment of Hepg2 cells membrane integrity screened against the NCATS CANVASS Library (AID 1347387). Summed up:
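Membrane damage quantified as fluorescent LDH-release signal (ex 560, em 590 nm) in HepG2 cells treated 5 hr at 37C. qHTS format, 11 concentrations spanning 0.59 nM - 46 uM final, cells plated at 2000 per well the night before.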

The nature of test [19]: Viability qHTS for inhibitors of the SERCaMP assay screened against the NCATS CANVASS Library (AID 1347400). Further: nearly all actives have a fitted effect of over 70% in size. Further: potency means the concentration at half of the fitted maximal effect. Summed up:
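CellTiter-Glo luminescence measured cytotoxicity after 48 h at 37C of compound treatment (11-point series). Cells were SH-SY5Y-GLuc SERCaMP MJH297 derivatives, seeded at 1000 per well 4 h beforehand.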

Test [20] in a line: qHTS for ATAD5 Antagonist screened against the NCATS CANVASS Library (AID 1347370).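 Further: HEK293T cells carrying an ATAD5 luciferase reporter co-treated with 10 µM 5-fluorouridine; series mostly up to about 46 µM; nearly all actives have a fitted effect of over 65% in size.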 Summed up: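 Compounds (11-point) co-dosed with 10 µM 5-FUrd for 16 h at 37 °C onto HEK293T-ATAD5 luciferase reporter cells. Viability measured by CellTiter-Fluor fluorescence, then ATAD5 reporter signal by luminescence.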

We go through five compounds from PubChem BioAssay (NCATS).

SMILES strings stand for the structures. A number with no mark means an inactive call. Results filed as inconclusive are left out. Activity calls are given as the source filed them. The call rests on the fitted dose curve; in most records, active means well fitted curve in the direction sought with a large enough effect; inconclusive means small, poorly fitted or top-dose-only effect, or another doubt; inactive means no such curve, though single readings can be large; an effect the other way counts as inactive or inconclusive. Bridge positions count the residues as written; N and C are the ends. Square brackets hold non-standard residues; d marks the D form. Side chains are listed from the residue outwards. Peptide text beside a SMILES is read from it. * marks the point of attachment. Phg(4-OMe) = COc1ccc([C@H](N)C(=O)O)cc1; d(aIle) = CC[C@H](C)[C@@H](N)C(=O)O; d(aThr) = C[C@@H](O)[C@@H](N)C(=O)O; NMeF = CN[C@@H](Cc1ccccc1)C(=O)O; Isobutyryl = CC(C)C(=O)*

Nuclear receptor subfamily 1 group I member 3 (Homo sapiens), sequence (Q14994 whole entry, looked up): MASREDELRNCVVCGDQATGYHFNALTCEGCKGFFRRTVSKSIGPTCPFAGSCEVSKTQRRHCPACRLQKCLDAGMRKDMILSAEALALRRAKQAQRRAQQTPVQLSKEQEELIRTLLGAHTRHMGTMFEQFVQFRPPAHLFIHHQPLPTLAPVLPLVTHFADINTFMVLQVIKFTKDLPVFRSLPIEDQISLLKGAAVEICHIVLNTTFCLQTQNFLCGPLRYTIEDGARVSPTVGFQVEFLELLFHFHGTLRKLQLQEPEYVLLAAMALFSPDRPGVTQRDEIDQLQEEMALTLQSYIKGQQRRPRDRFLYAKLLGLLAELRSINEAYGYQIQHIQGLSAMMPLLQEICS
Luciferin 4-monooxygenase (Photinus pyralis), sequence (P08659 whole entry, looked up): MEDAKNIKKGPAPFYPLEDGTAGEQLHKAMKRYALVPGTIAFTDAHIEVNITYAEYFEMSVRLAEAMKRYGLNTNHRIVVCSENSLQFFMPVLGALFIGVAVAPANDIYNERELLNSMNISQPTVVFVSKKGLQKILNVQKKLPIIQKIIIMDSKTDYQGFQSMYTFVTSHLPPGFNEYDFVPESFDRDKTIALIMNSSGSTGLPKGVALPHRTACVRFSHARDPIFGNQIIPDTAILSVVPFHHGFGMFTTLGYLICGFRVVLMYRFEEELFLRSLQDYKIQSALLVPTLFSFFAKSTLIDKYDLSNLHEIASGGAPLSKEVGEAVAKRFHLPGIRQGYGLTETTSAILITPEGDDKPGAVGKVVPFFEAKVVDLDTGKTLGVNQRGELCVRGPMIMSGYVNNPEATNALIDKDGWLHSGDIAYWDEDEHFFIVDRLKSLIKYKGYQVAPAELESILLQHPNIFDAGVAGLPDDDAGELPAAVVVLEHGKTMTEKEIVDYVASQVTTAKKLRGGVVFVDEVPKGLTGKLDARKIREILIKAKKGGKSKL

As to `C/C=C(/C)c1cc(O)c(C)c2c1Oc1cc(O)cc(C)c1C(=O)O2`, the compound was classed as inactive in test [1], in test [14], in [17] and in test [18]. Also, the Potency entry in test [2], in [3], in test [4], in [5], in test [6] and in test [7] was “inactive” each time. Also, the Potency result in test [8], in test [9], in [10], in [11], in [12] and in test [13] was “inactive” throughout. Also, the Potency result in [15], in test [16] and in test [19] was “inactive” in each case.
As for `CO[C@H]1[C@@H](OC(=O)/C(C)=C\[C@@H]2O[C@@H]2[C@H]2O[C@H]2C)[C@H](O)[C@H](OCC23C[C@@H]4[C@H](C)CC[C@H]4C4(C=O)CC2C=C(C(C)C)C34C(=O)O)O[C@@H]1C` (some centres not stated), the compound was classed as inactive in [1], in test [14], in test [17] and in test [18]. In addition, the Potency entry in test [2], in [3], in test [4], in test [5], in test [6] and in [7] was “inactive” in each case. In addition, the Potency entry in test [8], in test [9], in [10], in [20], in test [11] and in test [12] was “inactive” in each case. Further, the Potency entry in test [13], in test [15], in test [16] and in [19] was “inactive” each time.
Turning to `CC[C@H](C)[C@H]1NC(=O)[C@@H](NC(=O)C(C)C)[C@@H](C)OC(=O)[C@H](COC(=O)CNC(C)=O)NC(=O)[C@@H]([C@@H](C)O)NC(=O)[C@H](Cc2ccccc2)N(C)C(=O)[C@H](c2ccc(OC)cc2)NC1=O` (Isobutyryl-T[d(aIle)][Phg(4-OMe)][NMeF][d(aThr)]S([Gly-Ac]); ester 1-C), the call in test [1], in [14], in [17] and in test [18] was inactive. Besides, the Potency entry in test [2], in [3], in test [4], in [5], in test [6] and in [7] was “inactive” throughout. The Potency result in test [8], in test [9], in [10], in test [20], in test [11] and in test [12] was “inactive” throughout. The Potency entry in [13], in [15], in test [16] and in test [19] was “inactive” in each case.
In the case of `CN1CC[C@]2(c3cccc4c3N[C@H]3N(C)CC[C@@]43[C@]34CCN(C)[C@H]3Nc3ccccc34)c3ccccc3N[C@H]12`, the call in test [1], in test [14], in test [17] and in test [18] was inactive. Moreover, the Potency entry in test [2], in test [3], in test [4], in test [5], in test [6] and in [8] was “inactive” each time. Also, the Potency entry in test [20], in test [13] and in test [15] was “inactive” in each case. Moreover, the Potency was 7.43 µM (active) in [9]; 11.7 µM (active) in test [10]; 9.35 µM (active) in [11]; 21.7 µM (active) in [16]; 15.2 µM (active) in [19].
On to `CC(C)[C@]12CC[C@@]3(C)[C@H](C)CC[C@H](O)[C@@]3(CC1)c1cc3c(cc12)[nH]c1ccccc13`, for which the compound was classed as inactive in [1], in [14], in test [17] and in [18]. The Potency result in test [2], in test [3], in test [4], in test [5], in [6] and in test [7] was “inactive” each time. Also, the Potency entry in test [8], in test [9], in test [10], in [20], in test [11] and in [12] was “inactive” each time. For the same compound, the Potency result in test [13], in [15], in [16] and in test [19] was “inactive” each time.
